ChEMBL document CHEMBL2218924, “A broad activity screen in support of a chemogenomic map for kinase signalling research and drug discovery” (Biochem J, 2013)

Key:
[1] = molecular target: T1, Ephrin type-A receptor 3 (Homo sapiens) (UniProt P29320); settings: at 10 µM
T1 sequence (whole entry): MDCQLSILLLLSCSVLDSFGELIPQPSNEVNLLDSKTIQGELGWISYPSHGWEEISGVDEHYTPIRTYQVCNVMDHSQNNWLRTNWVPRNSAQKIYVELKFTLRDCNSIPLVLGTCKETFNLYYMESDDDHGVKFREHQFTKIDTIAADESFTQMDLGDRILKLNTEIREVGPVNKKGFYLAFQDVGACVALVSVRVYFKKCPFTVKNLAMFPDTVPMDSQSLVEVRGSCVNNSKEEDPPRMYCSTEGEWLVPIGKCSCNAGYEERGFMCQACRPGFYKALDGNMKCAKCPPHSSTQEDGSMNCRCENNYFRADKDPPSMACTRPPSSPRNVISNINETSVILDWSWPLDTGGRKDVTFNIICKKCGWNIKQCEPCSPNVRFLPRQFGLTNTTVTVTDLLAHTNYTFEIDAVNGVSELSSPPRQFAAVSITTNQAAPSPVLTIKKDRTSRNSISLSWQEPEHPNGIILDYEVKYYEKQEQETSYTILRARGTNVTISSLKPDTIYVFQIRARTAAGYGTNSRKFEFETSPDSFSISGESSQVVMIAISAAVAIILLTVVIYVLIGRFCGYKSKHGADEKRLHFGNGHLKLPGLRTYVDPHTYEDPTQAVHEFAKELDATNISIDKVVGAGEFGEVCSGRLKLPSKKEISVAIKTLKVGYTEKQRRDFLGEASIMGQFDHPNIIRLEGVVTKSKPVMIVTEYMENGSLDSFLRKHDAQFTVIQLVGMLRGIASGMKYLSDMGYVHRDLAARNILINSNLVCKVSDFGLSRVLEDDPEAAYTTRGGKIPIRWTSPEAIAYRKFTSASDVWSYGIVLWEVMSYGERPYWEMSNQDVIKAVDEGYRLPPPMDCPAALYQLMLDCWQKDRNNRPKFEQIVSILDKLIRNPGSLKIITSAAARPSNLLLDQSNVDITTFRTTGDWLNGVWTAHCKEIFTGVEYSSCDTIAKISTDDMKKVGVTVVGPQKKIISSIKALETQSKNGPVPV

[2] = molecular target: Ephrin type-A receptor 4 (Homo sapiens) (UniProt P54764); settings: at 1 µM
Ephrin type-A receptor 4 (Homo sapiens), sequence (P54764 whole entry): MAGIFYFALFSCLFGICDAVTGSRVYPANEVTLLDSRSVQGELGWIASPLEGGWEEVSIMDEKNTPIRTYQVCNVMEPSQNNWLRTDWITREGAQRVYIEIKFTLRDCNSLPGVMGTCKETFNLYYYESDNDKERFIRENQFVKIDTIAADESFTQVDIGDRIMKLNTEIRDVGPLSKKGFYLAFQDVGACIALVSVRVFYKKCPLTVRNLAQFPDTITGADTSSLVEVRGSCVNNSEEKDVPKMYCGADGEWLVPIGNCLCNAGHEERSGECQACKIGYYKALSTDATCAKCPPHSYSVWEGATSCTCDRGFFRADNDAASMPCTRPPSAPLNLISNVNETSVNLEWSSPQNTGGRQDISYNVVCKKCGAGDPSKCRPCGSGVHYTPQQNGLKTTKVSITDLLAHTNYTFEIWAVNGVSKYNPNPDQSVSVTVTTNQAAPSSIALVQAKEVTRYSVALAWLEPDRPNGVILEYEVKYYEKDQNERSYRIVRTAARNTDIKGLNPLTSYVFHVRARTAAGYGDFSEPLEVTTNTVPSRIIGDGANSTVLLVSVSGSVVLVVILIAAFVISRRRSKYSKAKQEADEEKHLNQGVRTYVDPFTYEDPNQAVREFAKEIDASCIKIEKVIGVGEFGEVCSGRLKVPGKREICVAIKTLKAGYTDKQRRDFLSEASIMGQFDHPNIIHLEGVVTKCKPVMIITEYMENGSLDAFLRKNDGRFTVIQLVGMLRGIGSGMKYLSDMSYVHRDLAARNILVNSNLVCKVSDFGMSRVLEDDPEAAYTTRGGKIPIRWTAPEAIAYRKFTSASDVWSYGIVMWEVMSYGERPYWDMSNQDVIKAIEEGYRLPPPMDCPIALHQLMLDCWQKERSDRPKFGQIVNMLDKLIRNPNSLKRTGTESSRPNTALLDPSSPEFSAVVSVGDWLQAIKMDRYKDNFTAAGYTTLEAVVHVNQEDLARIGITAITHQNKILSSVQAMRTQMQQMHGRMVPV

[3] = molecular target: Ephrin type-A receptor 4 (Homo sapiens) (UniProt P54764); settings: at 10 µM
[4] = molecular target: Ephrin type-A receptor 5 (Homo sapiens) (UniProt P54756); settings: at 1 µM
Ephrin type-A receptor 5 (Homo sapiens), sequence (P54756 whole entry): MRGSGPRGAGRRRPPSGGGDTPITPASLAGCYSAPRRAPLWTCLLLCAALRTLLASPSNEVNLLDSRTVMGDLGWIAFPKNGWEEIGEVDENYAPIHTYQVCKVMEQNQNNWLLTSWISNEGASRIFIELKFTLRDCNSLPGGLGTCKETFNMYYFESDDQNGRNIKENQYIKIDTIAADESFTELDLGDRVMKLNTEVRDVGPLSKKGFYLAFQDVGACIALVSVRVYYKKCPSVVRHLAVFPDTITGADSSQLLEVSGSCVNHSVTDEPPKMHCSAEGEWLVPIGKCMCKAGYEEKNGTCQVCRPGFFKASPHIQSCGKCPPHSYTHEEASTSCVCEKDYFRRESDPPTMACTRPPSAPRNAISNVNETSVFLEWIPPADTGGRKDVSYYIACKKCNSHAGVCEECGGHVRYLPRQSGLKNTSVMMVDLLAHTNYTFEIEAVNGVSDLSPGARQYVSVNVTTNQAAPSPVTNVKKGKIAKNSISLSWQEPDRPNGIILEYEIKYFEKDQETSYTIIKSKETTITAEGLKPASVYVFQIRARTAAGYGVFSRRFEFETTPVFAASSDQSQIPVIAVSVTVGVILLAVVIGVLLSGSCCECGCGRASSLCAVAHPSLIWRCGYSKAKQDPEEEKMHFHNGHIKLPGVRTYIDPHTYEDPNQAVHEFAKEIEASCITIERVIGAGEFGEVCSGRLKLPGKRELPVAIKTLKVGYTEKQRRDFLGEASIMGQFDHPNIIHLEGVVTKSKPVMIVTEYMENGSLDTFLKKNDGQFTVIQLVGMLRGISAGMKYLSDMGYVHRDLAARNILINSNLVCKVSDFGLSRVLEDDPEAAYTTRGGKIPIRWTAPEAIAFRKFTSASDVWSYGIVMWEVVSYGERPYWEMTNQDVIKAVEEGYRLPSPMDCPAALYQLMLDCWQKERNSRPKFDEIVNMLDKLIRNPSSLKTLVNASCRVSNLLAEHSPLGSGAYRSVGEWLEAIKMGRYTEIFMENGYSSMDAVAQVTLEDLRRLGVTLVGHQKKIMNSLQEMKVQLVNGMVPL

[5] = molecular target: Ephrin type-A receptor 5 (Homo sapiens) (UniProt P54756); settings: at 10 µM
[6] = molecular target: Ephrin type-A receptor 7 (Homo sapiens) (UniProt Q15375); settings: at 1 µM
Ephrin type-A receptor 7 (Homo sapiens), sequence (Q15375 28-998 limits assumed): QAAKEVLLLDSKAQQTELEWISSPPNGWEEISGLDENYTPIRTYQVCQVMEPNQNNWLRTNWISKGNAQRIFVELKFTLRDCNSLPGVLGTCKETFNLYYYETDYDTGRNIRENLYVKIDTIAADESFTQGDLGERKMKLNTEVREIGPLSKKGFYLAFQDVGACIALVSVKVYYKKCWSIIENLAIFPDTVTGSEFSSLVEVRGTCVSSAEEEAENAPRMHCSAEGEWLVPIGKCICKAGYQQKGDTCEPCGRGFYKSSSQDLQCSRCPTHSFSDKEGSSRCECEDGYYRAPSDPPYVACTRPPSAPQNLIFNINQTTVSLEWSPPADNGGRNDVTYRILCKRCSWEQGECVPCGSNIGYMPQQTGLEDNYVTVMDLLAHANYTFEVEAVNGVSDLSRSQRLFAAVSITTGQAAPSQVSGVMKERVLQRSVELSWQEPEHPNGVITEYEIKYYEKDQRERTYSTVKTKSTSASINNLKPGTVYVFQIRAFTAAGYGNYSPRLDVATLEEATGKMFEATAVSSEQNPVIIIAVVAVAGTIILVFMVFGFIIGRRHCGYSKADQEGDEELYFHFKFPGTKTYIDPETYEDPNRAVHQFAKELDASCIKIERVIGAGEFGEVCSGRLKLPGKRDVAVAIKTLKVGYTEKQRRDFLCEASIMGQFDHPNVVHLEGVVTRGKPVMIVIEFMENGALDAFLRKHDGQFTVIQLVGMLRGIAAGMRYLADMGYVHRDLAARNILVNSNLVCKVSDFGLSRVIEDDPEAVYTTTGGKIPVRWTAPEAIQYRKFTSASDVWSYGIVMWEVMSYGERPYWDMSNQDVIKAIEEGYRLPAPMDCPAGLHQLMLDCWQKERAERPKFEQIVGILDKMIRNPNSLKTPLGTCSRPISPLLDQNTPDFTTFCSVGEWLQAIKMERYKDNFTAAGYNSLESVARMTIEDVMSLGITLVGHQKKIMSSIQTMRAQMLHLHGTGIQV

[7] = molecular target: Ephrin type-A receptor 7 (Homo sapiens) (UniProt Q15375); settings: at 10 µM
[8] = molecular target: T2, Ephrin type-A receptor 8 (Homo sapiens) (UniProt P29322); settings: at 1 µM
T2 sequence (whole entry): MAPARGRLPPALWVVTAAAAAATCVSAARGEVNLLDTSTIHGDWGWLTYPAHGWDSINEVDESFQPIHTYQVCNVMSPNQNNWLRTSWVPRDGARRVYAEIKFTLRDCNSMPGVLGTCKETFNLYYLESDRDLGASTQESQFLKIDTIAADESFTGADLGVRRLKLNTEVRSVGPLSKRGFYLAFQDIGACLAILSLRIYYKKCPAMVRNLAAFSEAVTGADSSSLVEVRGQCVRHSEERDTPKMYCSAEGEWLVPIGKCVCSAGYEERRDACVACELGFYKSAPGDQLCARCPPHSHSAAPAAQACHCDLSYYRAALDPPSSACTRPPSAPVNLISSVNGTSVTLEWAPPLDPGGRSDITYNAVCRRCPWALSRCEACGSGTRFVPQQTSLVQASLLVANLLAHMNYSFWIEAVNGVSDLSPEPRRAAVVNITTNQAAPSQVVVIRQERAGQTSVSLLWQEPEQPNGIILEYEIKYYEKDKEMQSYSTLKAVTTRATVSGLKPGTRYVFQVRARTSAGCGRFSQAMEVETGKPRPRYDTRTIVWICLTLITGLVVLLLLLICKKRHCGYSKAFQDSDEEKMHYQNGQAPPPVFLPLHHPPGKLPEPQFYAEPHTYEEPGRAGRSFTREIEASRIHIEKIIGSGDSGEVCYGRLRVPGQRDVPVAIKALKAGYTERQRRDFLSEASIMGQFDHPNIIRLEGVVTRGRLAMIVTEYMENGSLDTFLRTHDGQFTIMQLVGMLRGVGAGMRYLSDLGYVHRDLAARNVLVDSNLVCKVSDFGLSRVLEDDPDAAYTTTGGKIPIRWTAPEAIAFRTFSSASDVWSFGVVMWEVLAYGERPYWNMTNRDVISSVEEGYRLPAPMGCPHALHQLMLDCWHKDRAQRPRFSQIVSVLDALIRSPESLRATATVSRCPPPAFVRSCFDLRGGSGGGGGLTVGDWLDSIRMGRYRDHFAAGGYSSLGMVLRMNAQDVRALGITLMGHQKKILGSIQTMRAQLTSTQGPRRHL

[9] = molecular target: T2, Ephrin type-A receptor 8 (Homo sapiens); settings: at 10 µM
[10] = molecular target: T3, Ephrin type-B receptor 1 (Homo sapiens) (UniProt P54762); settings: at 1 µM
T3 sequence (whole entry): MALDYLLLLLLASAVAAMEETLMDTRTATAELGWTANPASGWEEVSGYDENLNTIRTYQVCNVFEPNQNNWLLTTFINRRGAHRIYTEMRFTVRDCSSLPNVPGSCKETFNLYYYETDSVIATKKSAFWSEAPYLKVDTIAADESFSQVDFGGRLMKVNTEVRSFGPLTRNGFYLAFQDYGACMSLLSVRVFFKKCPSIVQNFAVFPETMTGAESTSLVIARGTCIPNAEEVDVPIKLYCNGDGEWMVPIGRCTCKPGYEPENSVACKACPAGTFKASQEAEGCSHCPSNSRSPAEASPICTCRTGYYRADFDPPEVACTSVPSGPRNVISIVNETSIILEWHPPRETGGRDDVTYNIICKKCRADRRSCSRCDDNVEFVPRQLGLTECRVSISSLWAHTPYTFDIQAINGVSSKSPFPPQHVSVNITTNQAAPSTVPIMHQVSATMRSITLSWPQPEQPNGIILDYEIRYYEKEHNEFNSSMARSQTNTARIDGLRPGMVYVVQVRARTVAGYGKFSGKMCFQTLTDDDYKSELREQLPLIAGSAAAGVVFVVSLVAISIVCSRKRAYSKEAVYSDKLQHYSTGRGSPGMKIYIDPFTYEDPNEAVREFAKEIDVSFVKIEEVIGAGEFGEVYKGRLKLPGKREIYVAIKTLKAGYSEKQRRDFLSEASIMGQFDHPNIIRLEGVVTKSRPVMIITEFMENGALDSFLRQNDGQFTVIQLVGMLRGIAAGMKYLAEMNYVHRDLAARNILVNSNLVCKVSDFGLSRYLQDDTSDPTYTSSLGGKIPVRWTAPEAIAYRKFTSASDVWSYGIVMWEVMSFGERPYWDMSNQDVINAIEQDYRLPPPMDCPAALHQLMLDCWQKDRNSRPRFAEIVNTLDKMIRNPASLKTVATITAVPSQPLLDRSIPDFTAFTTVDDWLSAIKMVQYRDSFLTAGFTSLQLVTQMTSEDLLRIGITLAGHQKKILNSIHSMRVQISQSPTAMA

Q: With `O=C1NC(=O)/C(=C/c2ccc3c(c2)OC(F)(F)O3)S1` as the compound, how does the residual activity [1] read?
A: 93%

Q: What about the residual activity [2] of the same compound?
A: 116%

Q: What about the residual activity [3] of the same compound?
A: 105%

Q: What about the residual activity [4] of the same compound?
A: 115%

Q: And the residual activity [5]?
A: 103%

Q: What about the residual activity [6] of the same compound?
A: 89%

Q: What about the residual activity [7] of the same compound?
A: 102%

Q: And the residual activity [8]?
A: 111%

Q: And the residual activity [9]?
A: 99%

Q: What about the residual activity [10] of the same compound?
A: 115%
